From PubChem BioAssay
Sfp inh: qHTS Assay for Inhibitors of Bacillus subtilis Sfp phosphopantetheinyl transferase (PPTase); Potency, µM, actives largely listed as inhibitors; 310,000 tested, 3.5% active; Biochemical Sfp PPTase activity, qHTS; 4'-phosphopantetheinyl transferase ffp (Bacillus subtilis), Q9F4F7;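 further: the enzyme is Sfp with the accession as filed and its product quenches rhodamine fluorescence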
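Buffer: 50 mM Hepes-Na pH 7.6, 10 mM MgCl2, 0.01% Nonidet P-40, 0.01% BSA. Enzyme 15 nM, pre-exposed to compound 15 min; substrates then added and fluorescence change tracked over 30 min.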
L3MBTL1 block: qHTS Assay for the Inhibitors of L3MBTL1. Potency, µM (highest dose often 57.1 µM), hits mostly inhibitors. Lethal(3)malignant brain tumor-like protein 1 (Homo sapiens), Q9Y468. 230,000 tested, 0.66% active. AlphaScreen L3MBTL1–H3K9me1 peptide binding. AID 485360, 2010; further: nearly all actives have a fitted effect of over 60% in size
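First, the protein-peptide complex forms for 30 min at room temperature (L3MBTL1 50 nM, biotinylated H3K9me1 peptide 75 nM). Next, compounds are pin-transferred and incubated 30 min. Finally, AlphaScreen beads are added and read after 30 min.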
G9a inh: qHTS Assay for Inhibitors of Histone Lysine Methyltransferase G9a; Histone-lysine N-methyltransferase EHMT2 (Homo sapiens), Q96KQ7; G9a H3K9 monomethylation, AlphaScreen, 2 h; Potency, µM (highest dose often 102 µM), actives largely listed as inhibitors; 350,000 tested, 8.8% active; further: nearly all actives have a fitted effect of over 75% in size
Target sequence (Q96KQ7 913-1193 limits assumed): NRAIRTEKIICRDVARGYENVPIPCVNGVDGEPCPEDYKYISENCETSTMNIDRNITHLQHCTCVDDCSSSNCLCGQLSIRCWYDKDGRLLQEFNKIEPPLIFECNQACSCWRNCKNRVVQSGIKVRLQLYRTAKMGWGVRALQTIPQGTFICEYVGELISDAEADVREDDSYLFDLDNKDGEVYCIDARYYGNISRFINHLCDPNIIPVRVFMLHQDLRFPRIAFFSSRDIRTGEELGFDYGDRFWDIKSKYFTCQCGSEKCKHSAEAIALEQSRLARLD
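Compounds were preincubated with 20 nM G9a for 15 min, after which biotinylated H3K9 peptide (500 nM) and SAM (20 uM) started a 2 h room-temperature reaction. Monomethylated product was quantified by antibody-based AlphaScreen chemiluminescence.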
BAZ2B inh: qHTS Assay for Inhibitors of BAZ2B; AlphaScreen BAZ2B-H3K14Ac peptide displacement; Potency, µM (top dose mostly 114 µM), most hits filed as inhibitors; 360,000 tested, 4.4% active; Bromodomain adjacent to zinc finger domain protein 2B (Homo sapiens), Q9UIF8; further: nearly all actives have a fitted effect of over 60% in size
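BAZ2B 50 nM plus b-H3(5-23)K14Ac 50 nM, PBS pH 7.4/0.01% Tween-20, 30 min RT; compound added (max 110 uM), 30 min RT; streptavidin donor/Ni-chelate acceptor beads 10 ug/mL final, 20 min dark; AlphaScreen read.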
JMJD2A Tudor: qHTS Assay for Inhibitors of JMJD2A-Tudor Domain; 390,000 tested, 4.4% active; Lysine-specific demethylase 4A (Homo sapiens), O75164; AID 504339, 2011; AlphaScreen JMJD2A-Tudor / H3K4me3 peptide binding; Potency, µM (highest dose often 114 µM), most hits filed as inhibitors; further: nearly all actives have a fitted effect of over 50% in size
HP1b chromo inh: HTS for Inhibitors of HP1-beta Chromodomain Interactions with Methylated Histone Tails; AlphaScreen HP1-beta / biotin-H3K9me3 peptide binding; Potency, µM (titrated, usually from 114 µM), actives largely listed as inhibitors; 390,000 tested, 0.56% active; further: nearly all actives have a fitted effect of over 70% in size
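HP1-beta protein (50 nM final) preincubated 30 min at room temperature with biotinylated H3(1-18)K9me3 peptide (50 nM) in PBS pH 7.4, 0.01% Tween-20, then compound added for 30 min. AlphaScreen streptavidin donor/nickel chelate acceptor beads (10 ug/mL final), 30 min dark, luminescence read.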
JMJD2E inh-1: Inhibitors of Human Jumonji Domain Containing 2E (JMJD2E): 8HQs - Round 1 | AID 493212, 2011 | 130 tested, 89% active | shares compounds with BAZ2B inh | Potency, µM (series often up to 57 µM), most hits filed as inhibitors | JMJD2E demethylase, FDH-coupled NADH fluorescence
Target sequence (B2RXH2 1-337 limits assumed): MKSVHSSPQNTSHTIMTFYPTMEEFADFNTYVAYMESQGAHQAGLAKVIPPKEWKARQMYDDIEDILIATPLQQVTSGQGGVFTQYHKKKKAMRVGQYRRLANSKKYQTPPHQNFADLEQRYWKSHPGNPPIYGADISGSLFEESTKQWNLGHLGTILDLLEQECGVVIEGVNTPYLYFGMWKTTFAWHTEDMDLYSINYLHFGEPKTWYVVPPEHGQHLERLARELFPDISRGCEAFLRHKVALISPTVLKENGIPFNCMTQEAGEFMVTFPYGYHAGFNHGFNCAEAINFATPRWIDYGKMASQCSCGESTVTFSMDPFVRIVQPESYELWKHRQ
JMJD2E inh-2: Confirmation qHTS Assay for Inhibitors of Human Jumonji Domain Containing 2E (JMJD2E). shares compounds with JMJD2A Tudor. Recombinant JMJD2E, FDH-coupled NADH fluorescence (FDH is formaldehyde dehydrogenase). Potency, µM (titrated, usually from 56.8 µM), hits mostly inhibitors. 140 tested, 93% active
FDH inh: Counterscreen for JMJD2E Inhibitors: qHTS Assay for Inhibitors of Formaldehyde Dehydrogenase (FDH); shares compounds with JMJD2A Tudor; FDH enzyme assay, NADH fluorescence kinetic; Potency, µM (series often up to 56.7 µM), usual class: inhibitors; 140 tested, 10% active
JMJD2E MALDI inh: MALDI-TOF-MS Assay for Inhibitors of Human Jumonji Domain Containing 2E (JMJD2E) | 45 tested, 90% active | recombinant JMJD2E demethylation, MALDI-TOF-MS | shares compounds with JMJD2A Tudor | Potency, µM, most hits filed as inhibitors | AID 2688, 2010;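 active means compounds whose IC50 for blocking JMJD2E demethylation is below 100 µM; inconclusive means dose dependent effect but IC50 above 100 µM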
Large screens that a line does not name were inactive (follow-up assays come after a bar, where shown). This is a sample that favours compounds with a hit; in the whole collection about 12% have one here. Unless noted, the call rests on the fitted dose curve; in most records, active means well fitted curve in the direction sought with a large enough effect; inconclusive means small, poorly fitted or top-dose-only effect, or another doubt; inactive means no such curve, though single readings can be large; an effect the other way counts as inactive or inconclusive.

Oc1ccc(COc2cccc3ccccc23)c2cccnc12	G9a inh inconclusive, BAZ2B inh 56µM (no result: Sfp inh, JMJD2A Tudor, HP1b chromo inh) | JMJD2E inh-1 10µM | JMJD2E inh-2 10µM | FDH inh inactive
CCCc1cc(=O)[nH]c2nnc(SCC(=O)Nc3ccc(OC)cc3)n12	none (no result: Sfp inh, L3MBTL1 block)
O=C(CCn1cnc2onc(-c3ccc(F)cc3)c2c1=O)N1CCN(c2ccccc2F)CC1	none (no result: Sfp inh, L3MBTL1 block)
CC(C)c1ccc(C2c3c(-c4ccccc4O)n[nH]c3C(=O)N2Cc2ccncc2)cc1 (stereo not drawn)	none (no result: Sfp inh, L3MBTL1 block)
Oc1ccc(CCc2c(F)cccc2F)c2cccnc12	none (no result: Sfp inh, L3MBTL1 block, G9a inh, BAZ2B inh, HP1b chromo inh) | JMJD2E inh-1 8.1µM | JMJD2E inh-2 13µM | FDH inh inactive | JMJD2E MALDI inh 39
Oc1ccc(COC2CCCC2)c2cccnc12	L3MBTL1 block 20µM, BAZ2B inh 13µM (no result: Sfp inh, JMJD2A Tudor, HP1b chromo inh) | JMJD2E inh-1 6.3µM | JMJD2E inh-2 6.3µM | FDH inh inactive
Oc1ccc(CNc2ccc(C(F)(F)F)cc2F)c2cccnc12	JMJD2A Tudor 50µM (no result: Sfp inh, L3MBTL1 block, G9a inh, BAZ2B inh, HP1b chromo inh) | JMJD2E inh-1 2.2µM | JMJD2E inh-2 2.2µM | FDH inh inactive | JMJD2E MALDI inh 20
CN(C)c1ccc(-c2cc(O)c3ncccc3c2)cc1	JMJD2A Tudor inconclusive (no result: Sfp inh) | JMJD2E inh-1 16µM | JMJD2E inh-2 16µM | FDH inh inactive
OCc1cn(Cc2ccc(O)c3ncccc23)cn1	L3MBTL1 block 7.1µM, BAZ2B inh 1µM (no result: Sfp inh, JMJD2A Tudor, HP1b chromo inh) | JMJD2E inh-1 11µM | JMJD2E inh-2 11µM | FDH inh inactive
COC(=O)C(C)NC(=O)N1CCN(c2nnc(C)c3c(C)n(-c4ccc(Cl)cc4)nc23)CC1 (stereo not drawn)	none (no result: Sfp inh, L3MBTL1 block)
CC1CCN(S(=O)(=O)c2ccc3c(c2)N(CC(=O)NCc2ccccc2)C(=O)CO3)CC1	none (no result: Sfp inh, L3MBTL1 block)
COCCN(C(=O)CSc1nc2ccc(C)cc2[nH]1)c1c(N)n(Cc2ccccc2)c(=O)[nH]c1=O	G9a inh inconclusive (no result: L3MBTL1 block)
Cc1ccc(NCc2ccc(O)c3ncccc23)c(F)c1	JMJD2A Tudor 18µM (no result: Sfp inh, L3MBTL1 block, G9a inh, BAZ2B inh, HP1b chromo inh) | JMJD2E inh-1 0.71µM | JMJD2E inh-2 8.1µM | FDH inh inactive | JMJD2E MALDI inh 11
CN(C)CCCNC(=O)c1ccc(-c2cc(O)c3ncccc3c2)cc1	L3MBTL1 block 20µM, BAZ2B inh 7.1µM, JMJD2A Tudor 20µM (no result: Sfp inh) | JMJD2E inh-1 32µM | JMJD2E inh-2 16µM | FDH inh inactive
COc1ccc(CCn2c3c(c(=O)[nH]c2=S)CN(C)CN3)cc1OC	none (no result: Sfp inh, L3MBTL1 block, G9a inh, BAZ2B inh)
Oc1ccc(CNCc2ccccc2F)c2cccnc12	JMJD2A Tudor 25µM (no result: Sfp inh, L3MBTL1 block, G9a inh, BAZ2B inh, HP1b chromo inh) | JMJD2E inh-1 6.5µM | JMJD2E inh-2 inconclusive | FDH inh inactive | JMJD2E MALDI inh 21
COc1ccc(-c2nnc3n2N=C(c2ccc(OC)c(OC)c2)CS3)c(OC)c1	none (no result: L3MBTL1 block, G9a inh, BAZ2B inh, HP1b chromo inh)
CCN(CC)c1ccc(CNc2nc3ccccc3n2C(C)C)cc1	G9a inh inconclusive, JMJD2A Tudor inconclusive
